Measurements: PubChem BioAssay (Tox21)
Inconclusive results are not listed. Where a call stands in place of a potency, no number is given. A number with no mark means an inactive call. The source made the active and inactive calls. The call rests on the fitted dose curve; in most records, active means well fitted cell-killing curve with a large enough effect in the repeat runs; inconclusive means weak or mixed curves, or effect the other way; inactive means flat fitted curve, though single readings scatter.

How the values were obtained:
[1] = cAMP Responsive Elements (CRE) small molecule antagonists, cell-based qHTS assay: qHTS cell viability counter screen (AID 2060913); further: nearly all actives have a fitted effect of over 40% in size
Outline: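 Viability of NKH477-stimulated (0.25 uM final) CRE-bla HEK293T cells is measured by CellTiter-Glo luminescence following 3 hrs compound exposure at 37 C.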

[2] = cAMP Responsive Elements (CRE) small molecule agonists, cell-based qHTS assay: qHTS cell viability counter screen (AID 2060914);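 further: viability read after 3 h of compound exposure; nearly all actives have a fitted effect of over 50% in size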
Outline: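 Cytotoxicity counter screen multiplexed with the CRE-bla reporter assay in HEK 293T cells: 3 h compound exposure at 37 °C, followed by CellTiter-Glo luminescence measured in the same wells.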
Potency means the concentration at half of the fitted maximal effect.

Row | Structure (SMILES) | Potency [1] | Potency [2] | viability change, negative = cytotoxic [1] | activity change, negative = cytotoxicity [2]
1 | NCCO | inactive | inactive |  | 
2 | C=CCCCCCCCCCC | inactive | inactive |  | 
3 | CCCCCCCC/C=C\CCCCCCCC(=O)OCCCC |  |  | -0.67% [at 18.9 µM] | -19.4% [at 18.9 µM]
4 | CC1=NN(c2ccccc2)C(=O)C1 | inactive | inactive |  | 
5 | CCCCCCCCCCCCCC[n+]1ccccc1 | 48.6 µM (active) | 61.1 µM (active) |  | 
6 | CCCCCCn1c(=O)c2c(ncn2C)n(C)c1=O | inactive | inactive |  | 
7 | CCO[Si](C)(CCCOCC1CO1)OCC (stereo not given) | inactive | inactive |  | 
8 | Cc1ccc(C(C)C)c(O)c1 | inactive | inactive |  | 
9 | CCC(=O)OCCOc1ccccc1 | inactive | inactive |  | 
10 | CCN(CC)CCNC(=O)c1cc(Br)c(N)cc1OC | inactive | inactive |  | 
11 | C=CC(=O)OCCN(CC)CC | inactive | inactive |  | 
12 | CC(=O)OCCC(C)C | inactive | inactive |  | 
13 | CCCCCCCCCC(=O)O | inactive | inactive |  | 
14 | CC(C)CC(C)CC(C)CC(C)COC(=O)c1ccccc1C(=O)OCC(C)CC(C)CC(C)CC(C)C (stereo not given) | inactive | inactive |  | 
15 | COC(=O)C1=C(C)NC(C)=C(C(=O)OC(C)C)C1c1cccc2nonc12 (stereo not given) | inactive | inactive |  | 
16 | COCc1nnc(-c2ccc[n+]([O-])c2)n1-c1c(Cl)c(Cl)cc2[nH]c(=O)c(=O)[nH]c12 | inactive | inactive |  | 
17 | Cc1ccc(C(=O)Oc2ccc(C(O)CNC(C)(C)C)cc2OC(=O)c2ccc(C)cc2)cc1 (stereo not given) | inactive | inactive |  | 
18 | C#CCOC(=O)[C@@H](C)Oc1ccc(Oc2ncc(Cl)cc2F)cc1 | inactive | inactive |  | 
19 | OC1(c2ccc(Cl)cc2)CCNCC1 | inactive | inactive |  | 
20 | CCC(CN)=C(c1ccccc1)c1ccccc1 | inactive | inactive |  | 

Row | Structure (SMILES) | Potency [1] | Potency [2] | viability change, negative = cytotoxic [1] | activity change, negative = cytotoxicity [2]
21 | CCC(C)c1ccccc1 (stereo not given) | inactive | inactive |  | 
22 | CC(C)(C(=O)c1cccnc1)c1cccnc1 | inactive | inactive |  | 
23 | CN(C)CCN(Cc1cccs1)c1ccccn1 | inactive | inactive |  | 
24 | CC(=O)S[C@H](C(=O)N[C@H]1Cc2ccccc2[C@H]2CCC[C@@H](C(=O)O)N2C1=O)C(C)C | inactive | inactive |  | 
25 | CCN(Cc1cccc(S(=O)(=O)O)c1)c1ccc(C(=C2C=CC(=[N+](CC)Cc3cccc(S(=O)(=O)[O-])c3)C=C2)c2ccccc2)cc1 | inactive | inactive |  | 
26 | CC(C)C(=O)Nc1cccc(C2CN3CCSC3=N2)c1 (stereo not given) | inactive | inactive |  | 
27 | CC(C)NCC(O)COc1cccc2ccccc12 (stereo not given) | inactive | inactive |  | 
28 | CCOC(=O)c1ccc(N)cc1 | inactive | inactive |  | 
29 | N[C@@H](CS)C(=O)O | inactive | inactive |  | 
30 | C=CC(C)(C)CC(=O)OC | inactive | inactive |  | 
31 | O=C(O)C(=O)O | inactive | inactive |  | 
32 | c1ccc2c(c1)CCC2 | inactive | inactive |  | 
33 | Nc1ncn([C@@H]2O[C@H](CO)[C@@H](O)[C@H]2O)c(=O)n1 | inactive | inactive |  | 
34 | CCCCCCC/C=C/C=O | inactive | inactive |  | 
35 | CCN1CC(CCN2CCOCC2)C(c2ccccc2)(c2ccccc2)C1=O (stereo not given) | inactive | inactive |  | 
36 | C1CCN(CN2CCCCC2)CC1 | inactive | inactive |  | 
37 | C=CCCCCCCCCC=O | inactive | inactive |  | 
38 | C=C(C)C(=O)O | inactive | inactive |  | 
39 | CC(C)c1cccc(O)c1 | inactive | inactive |  | 
40 | CC(=O)CCc1ccccc1 | inactive | inactive |  | 

Row | Structure (SMILES) | Potency [1] | Potency [2] | viability change, negative = cytotoxic [1] | activity change, negative = cytotoxicity [2]
41 | O=Cc1ccccc1Cl | inactive | inactive |  | 
42 | CC(N)C(=O)OC(C)(C)Cc1ccc(Cl)cc1 (stereo not given) | inactive | inactive |  | 
43 | CN(C)CCN(Cc1ccsc1)c1ccccn1 | inactive | inactive |  | 
44 | Cc1cccc(C)c1[N+](=O)[O-] | inactive | inactive |  | 
45 | O=C(O[C@@H]1Cc2c(O)cc(O)cc2O[C@@H]1c1cc(O)c(O)c(O)c1)c1cc(O)c(O)c(O)c1 | inactive | inactive |  | 
46 | Clc1ccc2c(c1)CCc1cccnc1C2=C1CCNCC1 | inactive | inactive |  | 
47 | CN/C(=C\[N+](=O)[O-])NCCSCc1csc(CN(C)C)n1 | inactive | inactive |  | 
48 | CC(C(=O)O)c1ccc2c(c1)[nH]c1ccc(Cl)cc12 (stereo not given) | inactive | inactive |  | 
49 | CC(Cc1ccccc1)(NC(=O)CN)c1ccccc1 (stereo not given) | inactive | inactive |  | 
50 | CO[Si](CCCNc1ccccc1)(OC)OC | inactive | inactive |  | 
51 | Cc1cc(=O)n(-c2ccccc2)n1C | inactive | inactive |  | 
52 | [O-][n+]1ccc(Cl)cc1 | inactive | inactive |  | 
53 | OCCCCCCCCCCCCBr | inactive | inactive |  | 
54 | CCC1C(=O)OCC1Cc1cncn1C (stereo not given) | inactive | inactive |  | 
55 | C=CC(C)(O)CC/C=C(\C)CCC=C(C)C (stereo not given) | inactive | inactive |  | 
56 | CCCCC(=O)O | inactive | inactive |  | 
57 | CC[N+](CC)(CC)CCOc1cccc(OCC[N+](CC)(CC)CC)c1OCC[N+](CC)(CC)CC | inactive | inactive |  | 
58 | Nc1ccnc(=O)[nH]1 | inactive | inactive |  | 
59 | c1ccc2c(c1)-c1cccc3c1c-2cc1ccccc13 | inactive | inactive |  | 
60 | C/C=C(\C)C(=O)OCc1ccccc1 | inactive | inactive |  | 
